Screening data from PubChem BioAssay.
CD11b adhes enh = increases human CD11b/CD18 adhesion to fibrinogen; P05107+P11215; K562 CD11b/CD18 adhesion to fibrinogen, ATPlite luminescence; activation, % at 10 µM; 0.07% of 93,000 active; AID 1499;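 active means 10 µM primary screen giving 50% or more activity, confirmed by 40% or more on retest at that dose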
CYP2C9 act = CYP2C9 (human) activation. AID 1024. P11712. 1.4% of 96,000 active. activation factor at 5 µM. recombinant CYP2C9, luciferin-H conversion, luminescence; hits give high values; factor 1 = untreated enzyme, 0 = blocked;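 active means activation factor of 2 or more for CYP2C9 at a 5 µM dose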
CYP2C19 inhib = inhibitors of human CYP2C19. P33261. inhibition, % at 5 µM. 21% of 96,000 active. CYP2C19 Supersomes, luciferin-H EGE luminescence, 30 min;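 active means CYP2C19 inhibition above a set limit at 5 µM in the primary screen, cut at about 50% in these data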
Target sequence (P33261 whole entry, looked up): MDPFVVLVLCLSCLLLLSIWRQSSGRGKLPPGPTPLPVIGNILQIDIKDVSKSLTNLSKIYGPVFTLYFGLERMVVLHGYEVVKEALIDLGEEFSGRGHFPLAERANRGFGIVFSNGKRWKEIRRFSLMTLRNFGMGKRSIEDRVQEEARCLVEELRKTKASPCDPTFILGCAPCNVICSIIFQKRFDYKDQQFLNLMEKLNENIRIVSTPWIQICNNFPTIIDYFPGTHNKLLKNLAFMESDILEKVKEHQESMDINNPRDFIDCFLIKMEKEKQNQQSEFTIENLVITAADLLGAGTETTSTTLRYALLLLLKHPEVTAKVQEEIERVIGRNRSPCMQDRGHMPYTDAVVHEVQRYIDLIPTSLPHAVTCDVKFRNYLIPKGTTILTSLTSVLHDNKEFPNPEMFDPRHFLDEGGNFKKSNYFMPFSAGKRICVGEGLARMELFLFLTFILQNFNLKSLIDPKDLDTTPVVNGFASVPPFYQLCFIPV
CYP2C9 inhib = blocks human cytochrome P450 2C9 | P11712 | CYP2C9 Supersomes, luciferin-H conversion, luminescence | inhibition, % at 5 µM | 20% of 96,000 active | AID 777;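 active means blocking of liver enzyme CYP2C9 beyond about 50% at 5 µM, limit read from the data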
Mac1 fbg inh = inhibitors of human CD11b/CD18 binding to fibrinogen. P05107+P11215. K562 CD11b/CD18 adhesion to fibrinogen, ATPlite luminescence; Mn2+ added to activate the integrin. inhibition, % at 10 µM. 0.54% of 93,000 active. AID 1497;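 active means primary inhibition of 50% or more at 10 µM, then 40% or more on retest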
CYP2C19 act = activators of human cytochrome P450 2C19; 96,000 tested, under 10 active; recombinant CYP2C19, luciferin-H EGE luminescence; hits give high values; 0 = fully inhibited enzyme, 1 = untreated enzyme; P33261; activation factor at 5 µM; AID 1025;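 active means activation factor of at least 2 at 5 µM in the primary screen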
A number is an active result; 0 = inactive; - = no result given. In the library only some 28% were active in any assay of this set; here they are far more common.

SMILES | CD11b adhes enh | CYP2C9 act | CYP2C19 inhib | CYP2C9 inhib | Mac1 fbg inh | CYP2C19 act
COc1ccc(OC)c(S(=O)(=O)Nc2ccc(Oc3ccccc3)cc2)c1 | 0 | 0 | 97.0 | 81.6 | 0 | 0
CCN(CC)S(=O)(=O)c1ccc(-c2ccc(S(=O)(=O)N(CC)CC)cc2)cc1 | 0 | 0 | 0 | 0 | 0 | 0
COc1cccc(C(=O)Nc2cccc(NC(C)=O)c2)c1 | 0 | 0 | 0 | 0 | 0 | 0
CC(=O)Nc1ccccc1OCC(=O)NCCc1ccc(Cl)cc1Cl | 0 | - | - | - | 0 | -
C/C(=C\C(=O)N1CCc2ccccc21)C(=O)O | 0 | 0 | 0 | 0 | 0 | 0
Cc1nc2ccccn2c1/C(O)=C1\C(=O)C(=O)N(CCN2CCOCC2)C1c1ccncc1 (stereo unspecified) | 0 | 0 | 0 | 0 | 0 | 0
COc1cc(C2NC(=O)NC(C)=C2C(=O)OCc2ccc(C)cc2)cc(OC)c1O (stereo unspecified) | 0 | 0 | 0 | 0 | 0 | 0
COc1cccc(Nc2nc(-c3sc(N)nc3C)cs2)c1 | 0 | 0 | 59.4 | 74.4 | 0 | 0
Cc1ncoc1C(=O)Nc1cccc(Cl)c1C | - | 0 | 0 | 0 | - | 0
CCSc1nc(O)c(Cc2ccccc2)c(=O)[nH]1 | 0 | 0 | 0 | 0 | 0 | 0
O=C(c1ccccc1F)N1CCN(c2ccccc2F)CC1 | 0 | 0 | 68 | 0 | 0 | 0
CCOC(=O)c1c2n(c3c(NCc4ccccc4)ncnc13)CCCC2 | 0 | 0 | 0 | 77.3 | 0 | 0
O=C(CCCN1C(=O)c2ccccc2C1=O)Nc1ccc(Br)cn1 | 0 | 0 | 0 | 0 | 0 | 0
CC1=NN(C(=O)c2ccc(Cn3nc(C)cc3C)o2)C(O)(C(F)(F)F)C1 (stereo unspecified) | 0 | 0 | 0 | 0 | 0 | 0
Cc1cc(N2CCCC2)c(C)cc1C=O | 0 | 0 | 0 | 62 | 0 | 0
O=C(NCc1cccnc1)C1COc2ccccc2O1 (stereo unspecified) | - | 0 | 0 | 0 | - | 0
CC1CC(N(C(=O)C2CC2)c2ccccc2)c2ccccc2N1C(=O)C1CC1 (stereo unspecified) | 0 | 0 | 0 | 0 | 0 | 0
CN(C)c1ccc(/C=C2\SC(=S)N(Nc3ncc(C(F)(F)F)cc3Cl)C2=O)cc1 | - | 0 | 0 | 0 | - | 0
Cc1nc(Sc2nnnn2-c2ccccc2)c(C#N)c(C)c1C | 0 | 0 | 59 | 0 | 0 | 0
C=CCNC(=O)C1CCN(S(=O)(=O)c2ccccc2)CC1 | 0 | 0 | 0 | 0 | 0 | 0
CSCCC(NC(=O)c1cc([N+](=O)[O-])ccc1Cl)C(=O)O (stereo unspecified) | 0 | - | - | - | 0 | -
O=c1cc(C23CC4CC(CC(C4)C2)C3)[nH][nH]1 | 0 | 0 | 0 | 56.1 | 0 | 0
Cc1cccc(N(CC(=O)NC2CCCC2)C(=O)CCCC(=O)Nc2ccccn2)c1 | 0 | 0 | 78 | 62 | 0 | 0
COc1ccc(OC)c(C(=O)CSc2nnc(Cc3cccs3)n2C)c1 | 0 | 0 | 89.3 | 0 | 0 | 0
COc1ccc(OC)c(-c2cc(C(=O)Nc3cccc(Cl)c3)no2)c1 | 0 | 2.2 | 0 | 0 | 0 | 0
SMILES | CD11b adhes enh | CYP2C9 act | CYP2C19 inhib | CYP2C9 inhib | Mac1 fbg inh | CYP2C19 act
COC(=O)c1cccnc1NC(=S)NNC(=O)c1ccncc1 | 0 | 0 | 84.1 | 0 | 0 | 0
COC(=O)CSc1nc2nc(C)c(Br)cc2[nH]1 | 0 | 0 | 0 | 0 | 0 | 0
CCCCCN(C(=O)NC(=O)Nc1ccccc1C)S(=O)(=O)c1ccccc1 | 0 | - | - | - | 0 | -
Nc1nnc(-c2cccnc2)s1 | 0 | 0 | 0 | 0 | 0 | 0
CCCN1CCCc2cc(CN)ccc21 | 0 | 0 | 90 | 84 | 0 | 0
CC(C)N(CCc1ccncc1)C(=O)Nc1ccc(Cl)c(Cl)c1 | 0 | 0 | 99.5 | 99.2 | 0 | 0
c1ccc(NCc2cccnc2)cc1 | 0 | 0 | 0 | 0 | 0 | 0
CCC(c1nnnn1Cc1ccc(F)cc1)N(CCCO)Cc1cc2cc3c(cc2[nH]c1=O)OCO3 (stereo unspecified) | 0 | 0 | 55 | 0 | 0 | 0
CCCOc1ccc2c3c(c(=O)oc2c1)CCCC3 | 0 | 0 | 58.7 | 0 | 0 | 0
Cc1cc2c(c(=O)n1C1CC1)C(c1cccc(Cl)c1)C(C#N)=C(N)O2 (stereo unspecified) | 0 | 0 | 0 | 0 | 0 | 0
O=C(CCCc1cccs1)N1CCN(S(=O)(=O)c2ccccc2Br)CC1 | 0 | 0 | 0 | 69 | 0 | 0
C(=N\N1CCN(C2c3ccccc3-c3ccccc32)CC1)/c1ccncc1 | 0 | 0 | 0 | 0 | 0 | 0
O=C1NCCN1C(=O)C12CC3CC(CC(C3)C1)C2 | - | 0 | 0 | 0 | - | 0
O=C(COc1ccccc1)Nc1ccc(S(=O)(=O)NCc2ccco2)cc1 | 0 | 0 | 0 | 51 | 0 | 0
COc1cc(Cn2c(-c3nonc3N)nc3ccccc32)ccc1C | 0 | 0 | 0 | 74 | 0 | 0
CCOC(=O)c1sc2nc(NC(=O)C3CC3)sc2c1C | 0 | 0 | 53 | 0 | 0 | 0
CCn1c(NCc2ccc(N(C)C)cc2)nc2ccccc21 | 0 | 0 | 72.4 | 0 | 0 | 0
CCCCCc1nnc(N)s1 | 0 | 0 | 0 | 0 | 0 | 0
Cc1occc1-c1nnc(SCC(=O)N2CCCc3ccccc32)n1Cc1ccco1 | 0 | 0 | 67 | 50 | 0 | 0
O=C(O/N=C/c1ccc2c(c1)OCO2)c1ccccc1Cl | - | 0 | 0 | 0 | - | 0
COc1ccc(CN(Cc2cccnc2)C(=S)NCCc2ccccc2)cc1OC | - | 0 | 96.1 | 94.5 | - | 0
CCC(O)CNC(=O)NC(=C(Cl)Cl)c1ccc(C)c(F)c1 (stereo unspecified) | 0 | - | - | - | 0 | -
COC(=O)c1ccc(OC(=O)c2ccc(OCc3c(C)noc3C)c(OC)c2)cc1 | 0 | 0 | 0 | 0 | 0 | 0
CCC(C)NS(=O)(=O)c1ccc(OCC(=O)Nc2ccc3c(c2)OCO3)cc1 (stereo unspecified) | 0 | 0 | 0 | 0 | 0 | 0
COc1ccc(C(C)=O)cc1COC(=O)c1cccc(N(C)C)c1 | 0 | 0 | 72 | 79 | 0 | 0
SMILES | CD11b adhes enh | CYP2C9 act | CYP2C19 inhib | CYP2C9 inhib | Mac1 fbg inh | CYP2C19 act
Cc1cc(NS(=O)(=O)c2ccc(NC(=O)c3ccoc3C)cc2)nc(C)n1 | 0 | 0 | 0 | 0 | 0 | 0
Cn1c(=O)c2c(-c3ccccc3)n(-c3ccccc3O)cc2n(C)c1=O | 0 | 0 | 0 | 0 | 0 | 0
CCC(=O)Nc1ccnc(-c2cccnc2)n1 | - | 0 | 65 | 0 | - | 0
O=C(CSc1nccn1-c1ccc(F)cc1)NCc1ccc2c(c1)OCO2 | 0 | 0 | 91.5 | 80.5 | 0 | 0
CCN(CCCNC(=O)CCCN1C(=O)COc2ccc(C)cc21)c1cccc(C)c1 | 0 | 0 | 50.3 | 58.3 | 0 | 0
COc1ccc(C2(C(F)(F)F)NC(=O)N(C)C(=O)N2C)cc1 (stereo unspecified) | 0 | 0 | 0 | 0 | 0 | 0
COc1ccc(-n2c(SCC#N)nc3ccccc3c2=O)cc1 | 0 | 0 | 0 | 68 | 0 | 0
CCOc1ccc(NC(=O)Nc2ccc3nccnc3c2)cc1 | 0 | 0 | 0 | 0 | 0 | 0
